In PMC7862700, “An all-to-all approach to the identification of sequence-specific readers for epigenetic DNA modifications on cytosine”:

Key:
Assay in all cases: DAPPL (digital affinity profiling via proximity ligation, sequencing); 10 mM Tris-HCl pH 7.5, 50 mM NaCl, 1 mM DTT, 4% glycerol, room temperature, 30 min; GST-TFs on glutathione beads, 16-mer random dsDNA library, 0.1% formaldehyde crosslink after washing; high values mean tight binding
[1] = target: T1, FEV (Homo sapiens, UniProt Q99581 1-238); details: protein: recombinant; tags: N-terminal GST; dsDNA, one strand shown
T1 sequence: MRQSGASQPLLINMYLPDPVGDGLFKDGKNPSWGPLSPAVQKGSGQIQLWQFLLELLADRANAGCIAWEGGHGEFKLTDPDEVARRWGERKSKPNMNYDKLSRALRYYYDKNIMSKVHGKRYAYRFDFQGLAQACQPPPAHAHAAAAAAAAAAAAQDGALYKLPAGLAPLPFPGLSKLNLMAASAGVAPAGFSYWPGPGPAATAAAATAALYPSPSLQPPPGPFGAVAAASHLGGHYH
How it was run: (§1)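 Binding signal is given per hexamer as its read frequency for a factor divided by its frequency in the tag-only sample. GST-fused human transcription factors were expressed in yeast, captured on glutathione beads, barcoded with DNA and pooled with that sample, then incubated with 200 nmole of a 16-mer random double-stranded DNA library in Tris/NaCl/DTT/glycerol buffer for 30 min at room temperature. The pools were then washed, crosslinked, proximity-ligated, amplified by PCR and sequenced on an Illumina NextSeq500.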

[2] = target: ETV5 (Homo sapiens, UniProt P41161 1-510); details: protein: recombinant; tags: N-terminal GST; dsDNA, one strand shown
How it was run: as §1

[3] = target: HSF1 (Homo sapiens, UniProt Q00613 1-529); details: protein: recombinant; tags: N-terminal GST; chain copies: 3; dsDNA, one strand shown
How it was run: as §1

[4] = target: T2, SPIC (Homo sapiens, UniProt Q8N5J4 1-248); details: protein: recombinant; tags: N-terminal GST; dsDNA, one strand shown
T2 sequence: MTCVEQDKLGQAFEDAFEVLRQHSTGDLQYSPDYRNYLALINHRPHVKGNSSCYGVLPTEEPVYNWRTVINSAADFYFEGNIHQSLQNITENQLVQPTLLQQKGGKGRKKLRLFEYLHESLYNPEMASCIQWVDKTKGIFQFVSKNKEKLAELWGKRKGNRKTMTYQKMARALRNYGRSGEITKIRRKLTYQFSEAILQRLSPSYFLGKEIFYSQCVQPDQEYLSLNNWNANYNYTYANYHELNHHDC
How it was run: as §1

[5] = target: ELF4 (Homo sapiens, UniProt Q99607 1-663); details: protein: recombinant; tags: N-terminal GST; dsDNA, one strand shown
How it was run: as §1

[6] = target: T3, ELK4 (Homo sapiens, UniProt P28324-2 1-405); details: protein: recombinant; tags: N-terminal GST; dsDNA, one strand shown
T3 sequence: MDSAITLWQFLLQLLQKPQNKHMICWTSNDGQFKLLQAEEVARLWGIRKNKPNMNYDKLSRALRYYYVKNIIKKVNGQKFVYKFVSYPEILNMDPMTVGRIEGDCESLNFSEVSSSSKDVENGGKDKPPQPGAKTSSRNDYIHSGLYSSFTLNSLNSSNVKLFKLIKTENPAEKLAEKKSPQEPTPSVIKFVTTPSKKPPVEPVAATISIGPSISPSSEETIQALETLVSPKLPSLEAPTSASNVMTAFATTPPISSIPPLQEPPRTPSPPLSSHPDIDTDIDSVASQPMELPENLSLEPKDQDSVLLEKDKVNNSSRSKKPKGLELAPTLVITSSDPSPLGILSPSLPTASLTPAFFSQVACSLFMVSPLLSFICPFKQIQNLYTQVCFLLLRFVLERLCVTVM
How it was run: as §1

[7] = target: T4, ETV2 (Homo sapiens, UniProt O00321 1-342); details: protein: recombinant; tags: N-terminal GST; dsDNA, one strand shown
T4 sequence: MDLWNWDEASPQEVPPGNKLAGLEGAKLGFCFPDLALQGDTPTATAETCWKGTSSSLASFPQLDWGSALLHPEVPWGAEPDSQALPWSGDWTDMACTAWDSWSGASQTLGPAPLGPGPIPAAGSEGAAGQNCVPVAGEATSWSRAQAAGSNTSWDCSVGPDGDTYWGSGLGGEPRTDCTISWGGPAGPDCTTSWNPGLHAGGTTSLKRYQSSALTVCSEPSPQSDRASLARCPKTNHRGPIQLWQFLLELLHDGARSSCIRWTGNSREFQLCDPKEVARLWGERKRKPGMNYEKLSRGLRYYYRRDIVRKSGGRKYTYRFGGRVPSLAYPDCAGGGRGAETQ
How it was run: as §1

[8] = target: T5, ELF3 (Homo sapiens, UniProt P78545 1-371); details: protein: recombinant; tags: N-terminal GST; dsDNA, one strand shown
T5 sequence: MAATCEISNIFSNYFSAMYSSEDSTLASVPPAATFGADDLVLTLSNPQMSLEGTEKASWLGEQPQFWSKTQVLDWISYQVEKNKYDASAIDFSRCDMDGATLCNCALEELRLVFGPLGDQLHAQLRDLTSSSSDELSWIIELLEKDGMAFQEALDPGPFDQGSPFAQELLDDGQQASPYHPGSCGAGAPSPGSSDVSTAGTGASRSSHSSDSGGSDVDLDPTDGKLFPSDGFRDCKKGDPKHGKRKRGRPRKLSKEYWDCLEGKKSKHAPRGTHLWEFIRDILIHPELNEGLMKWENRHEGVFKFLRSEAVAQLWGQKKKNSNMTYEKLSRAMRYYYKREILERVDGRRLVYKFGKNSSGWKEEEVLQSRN
How it was run: as §1

[9] = target: CRX (Homo sapiens, UniProt O43186 1-299); details: protein: recombinant; tags: N-terminal GST; dsDNA, one strand shown
How it was run: as §1

[10] = target: ETV1 (Homo sapiens, UniProt P50549 1-477); details: protein: recombinant; tags: N-terminal GST; dsDNA, one strand shown
How it was run: as §1

[11] = target: T6, ERF (Homo sapiens, UniProt P50548 1-548); details: protein: recombinant; tags: N-terminal GST; dsDNA, one strand shown
T6 sequence: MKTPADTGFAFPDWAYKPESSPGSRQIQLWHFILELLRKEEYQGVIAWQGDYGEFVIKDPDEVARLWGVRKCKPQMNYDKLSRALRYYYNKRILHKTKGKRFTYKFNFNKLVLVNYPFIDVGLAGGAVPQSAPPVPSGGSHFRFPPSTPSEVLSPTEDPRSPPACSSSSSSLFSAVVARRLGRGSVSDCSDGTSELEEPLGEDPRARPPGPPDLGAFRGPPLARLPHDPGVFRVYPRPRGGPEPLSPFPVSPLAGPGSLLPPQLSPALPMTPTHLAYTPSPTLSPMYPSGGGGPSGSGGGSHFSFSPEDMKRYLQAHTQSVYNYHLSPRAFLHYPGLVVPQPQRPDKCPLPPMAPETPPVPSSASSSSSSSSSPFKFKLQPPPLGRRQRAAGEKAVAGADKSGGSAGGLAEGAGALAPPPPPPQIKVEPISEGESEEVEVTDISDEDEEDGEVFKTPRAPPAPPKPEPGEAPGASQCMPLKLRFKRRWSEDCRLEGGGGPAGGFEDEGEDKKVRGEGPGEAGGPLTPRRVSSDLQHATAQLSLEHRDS
How it was run: as §1

[12] = target: T7, ETV3L (Homo sapiens, UniProt Q6ZN32 1-361); details: protein: recombinant; tags: N-terminal GST; dsDNA, one strand shown
T7 sequence: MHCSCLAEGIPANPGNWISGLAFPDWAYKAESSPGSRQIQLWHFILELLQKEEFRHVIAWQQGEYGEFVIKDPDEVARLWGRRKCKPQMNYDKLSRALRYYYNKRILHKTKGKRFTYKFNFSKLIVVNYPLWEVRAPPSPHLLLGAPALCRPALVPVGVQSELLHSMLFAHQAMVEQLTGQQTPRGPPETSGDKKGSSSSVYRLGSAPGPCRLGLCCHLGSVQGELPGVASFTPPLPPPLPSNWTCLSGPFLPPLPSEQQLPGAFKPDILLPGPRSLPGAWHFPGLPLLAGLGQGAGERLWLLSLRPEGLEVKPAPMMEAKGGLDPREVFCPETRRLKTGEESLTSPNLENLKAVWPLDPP
How it was run: as §1

[13] = target: T8, ETS2 (Homo sapiens, UniProt P15036 1-469); details: protein: recombinant; tags: N-terminal GST; dsDNA, one strand shown
T8 sequence: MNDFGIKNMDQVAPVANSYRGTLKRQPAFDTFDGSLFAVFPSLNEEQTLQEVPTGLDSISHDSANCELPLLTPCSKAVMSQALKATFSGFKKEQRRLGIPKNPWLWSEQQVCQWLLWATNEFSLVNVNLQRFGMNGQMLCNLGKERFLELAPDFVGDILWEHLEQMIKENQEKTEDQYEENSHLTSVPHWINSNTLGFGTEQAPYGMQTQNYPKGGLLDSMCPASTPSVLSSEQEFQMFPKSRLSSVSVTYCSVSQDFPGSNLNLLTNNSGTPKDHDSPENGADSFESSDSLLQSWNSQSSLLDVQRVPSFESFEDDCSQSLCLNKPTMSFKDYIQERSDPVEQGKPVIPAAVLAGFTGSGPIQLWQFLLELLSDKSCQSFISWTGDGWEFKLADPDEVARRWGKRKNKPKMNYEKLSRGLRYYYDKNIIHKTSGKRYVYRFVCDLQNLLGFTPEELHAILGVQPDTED
How it was run: as §1

[14] = target: T9, SPDEF (Homo sapiens, UniProt O95238 1-335); details: protein: recombinant; tags: N-terminal GST; dsDNA, one strand shown
T9 sequence: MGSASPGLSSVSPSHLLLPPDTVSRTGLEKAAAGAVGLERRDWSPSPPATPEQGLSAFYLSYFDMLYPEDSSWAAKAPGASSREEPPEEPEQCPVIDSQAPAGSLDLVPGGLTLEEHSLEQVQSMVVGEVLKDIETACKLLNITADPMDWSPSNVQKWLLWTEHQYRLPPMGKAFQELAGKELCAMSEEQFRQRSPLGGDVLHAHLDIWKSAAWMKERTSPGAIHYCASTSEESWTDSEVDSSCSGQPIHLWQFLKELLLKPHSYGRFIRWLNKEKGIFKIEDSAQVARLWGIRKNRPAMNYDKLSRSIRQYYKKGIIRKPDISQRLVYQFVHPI
How it was run: as §1

[15] = target: T10, ETV7 (Homo sapiens, UniProt Q9Y603 1-341); details: protein: recombinant; tags: N-terminal GST; dsDNA, one strand shown
T10 sequence: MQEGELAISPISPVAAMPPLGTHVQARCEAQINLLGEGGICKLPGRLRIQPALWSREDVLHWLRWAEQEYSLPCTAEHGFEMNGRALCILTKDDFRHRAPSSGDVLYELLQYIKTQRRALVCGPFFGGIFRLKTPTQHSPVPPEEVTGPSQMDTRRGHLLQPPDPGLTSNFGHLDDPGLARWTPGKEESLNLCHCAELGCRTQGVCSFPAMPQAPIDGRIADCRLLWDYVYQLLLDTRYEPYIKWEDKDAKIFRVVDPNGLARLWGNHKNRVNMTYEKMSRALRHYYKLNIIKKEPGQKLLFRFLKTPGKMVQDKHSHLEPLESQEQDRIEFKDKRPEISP
How it was run: as §1

[16] = target: T11, ELF5 (Homo sapiens, UniProt Q9UKW6-2 1-255); details: protein: recombinant; tags: N-terminal GST; dsDNA, one strand shown
T11 sequence: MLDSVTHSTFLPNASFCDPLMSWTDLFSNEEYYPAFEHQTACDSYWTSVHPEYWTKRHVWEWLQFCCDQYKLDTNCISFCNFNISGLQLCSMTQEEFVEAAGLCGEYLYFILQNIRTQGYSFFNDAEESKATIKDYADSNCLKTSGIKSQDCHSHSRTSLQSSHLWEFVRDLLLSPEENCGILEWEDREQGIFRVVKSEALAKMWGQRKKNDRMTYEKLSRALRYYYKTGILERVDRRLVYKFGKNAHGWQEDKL
How it was run: as §1

[17] = target: T12, ETV3 (Homo sapiens, UniProt P41162-2 1-143); details: protein: recombinant; tags: N-terminal GST; dsDNA, one strand shown
T12 sequence: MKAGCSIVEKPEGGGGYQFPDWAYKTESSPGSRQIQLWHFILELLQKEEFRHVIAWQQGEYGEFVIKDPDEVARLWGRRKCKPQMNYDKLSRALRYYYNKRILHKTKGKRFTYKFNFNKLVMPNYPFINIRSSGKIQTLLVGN
How it was run: as §1

[18] = target: ETV6 (Homo sapiens, UniProt P41212 1-452); details: protein: recombinant; tags: N-terminal GST; dsDNA, one strand shown
How it was run: as §1

ELF4, sequence (Q99607 whole entry): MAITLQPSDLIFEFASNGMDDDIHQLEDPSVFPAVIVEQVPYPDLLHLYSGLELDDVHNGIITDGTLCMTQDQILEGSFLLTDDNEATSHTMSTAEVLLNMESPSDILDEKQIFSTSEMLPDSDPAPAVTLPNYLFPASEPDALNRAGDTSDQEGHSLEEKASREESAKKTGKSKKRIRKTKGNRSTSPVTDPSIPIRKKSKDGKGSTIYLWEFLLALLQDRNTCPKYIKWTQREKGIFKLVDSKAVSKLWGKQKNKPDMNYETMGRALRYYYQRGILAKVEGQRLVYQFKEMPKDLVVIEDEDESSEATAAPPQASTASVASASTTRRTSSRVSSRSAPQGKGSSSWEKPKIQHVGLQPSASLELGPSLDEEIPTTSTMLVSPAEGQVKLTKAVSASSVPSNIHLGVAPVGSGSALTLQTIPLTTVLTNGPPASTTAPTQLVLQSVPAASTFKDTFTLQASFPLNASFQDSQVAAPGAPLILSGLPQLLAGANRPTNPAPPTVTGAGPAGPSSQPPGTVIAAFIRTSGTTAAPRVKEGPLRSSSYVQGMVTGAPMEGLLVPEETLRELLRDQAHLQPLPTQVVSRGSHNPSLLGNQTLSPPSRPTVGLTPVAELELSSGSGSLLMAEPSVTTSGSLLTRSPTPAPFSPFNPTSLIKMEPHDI
CRX, sequence (O43186 whole entry): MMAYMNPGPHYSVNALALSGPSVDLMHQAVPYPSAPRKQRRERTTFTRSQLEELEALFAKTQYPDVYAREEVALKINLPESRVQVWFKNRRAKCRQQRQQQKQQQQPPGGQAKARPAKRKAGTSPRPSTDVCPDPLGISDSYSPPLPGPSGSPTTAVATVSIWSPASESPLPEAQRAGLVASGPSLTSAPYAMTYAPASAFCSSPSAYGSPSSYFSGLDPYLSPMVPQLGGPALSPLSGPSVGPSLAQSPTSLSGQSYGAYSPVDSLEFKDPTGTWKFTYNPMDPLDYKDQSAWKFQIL
ETV1, sequence (P50549 whole entry): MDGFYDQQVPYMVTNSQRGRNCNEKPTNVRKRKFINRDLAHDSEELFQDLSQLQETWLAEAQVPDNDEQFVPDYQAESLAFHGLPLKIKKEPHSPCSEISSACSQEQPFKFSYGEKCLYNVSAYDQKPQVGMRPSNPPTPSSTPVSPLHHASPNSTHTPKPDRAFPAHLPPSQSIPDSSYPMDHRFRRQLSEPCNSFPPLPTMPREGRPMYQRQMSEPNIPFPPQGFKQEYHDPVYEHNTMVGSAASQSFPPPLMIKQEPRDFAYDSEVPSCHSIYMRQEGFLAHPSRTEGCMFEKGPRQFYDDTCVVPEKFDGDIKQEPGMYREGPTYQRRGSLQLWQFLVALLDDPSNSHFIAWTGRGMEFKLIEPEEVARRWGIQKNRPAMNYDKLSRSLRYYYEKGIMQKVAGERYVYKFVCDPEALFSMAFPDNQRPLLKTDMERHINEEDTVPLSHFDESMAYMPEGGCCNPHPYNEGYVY
ETV5, sequence (P41161 whole entry): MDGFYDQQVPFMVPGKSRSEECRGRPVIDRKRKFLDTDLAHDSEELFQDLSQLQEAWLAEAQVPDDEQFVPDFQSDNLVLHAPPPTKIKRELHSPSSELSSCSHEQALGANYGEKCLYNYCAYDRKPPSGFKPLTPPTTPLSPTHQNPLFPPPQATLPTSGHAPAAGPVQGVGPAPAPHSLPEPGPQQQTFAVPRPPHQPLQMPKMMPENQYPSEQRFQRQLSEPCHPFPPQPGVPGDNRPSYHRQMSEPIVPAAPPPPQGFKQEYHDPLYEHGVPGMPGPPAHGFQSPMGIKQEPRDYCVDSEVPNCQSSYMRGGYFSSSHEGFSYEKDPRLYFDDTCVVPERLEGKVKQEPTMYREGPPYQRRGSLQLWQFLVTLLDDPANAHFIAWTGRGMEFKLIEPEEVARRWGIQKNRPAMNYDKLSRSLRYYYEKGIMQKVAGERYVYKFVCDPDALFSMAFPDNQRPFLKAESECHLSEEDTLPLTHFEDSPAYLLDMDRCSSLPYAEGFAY
HSF1, sequence (Q00613 whole entry): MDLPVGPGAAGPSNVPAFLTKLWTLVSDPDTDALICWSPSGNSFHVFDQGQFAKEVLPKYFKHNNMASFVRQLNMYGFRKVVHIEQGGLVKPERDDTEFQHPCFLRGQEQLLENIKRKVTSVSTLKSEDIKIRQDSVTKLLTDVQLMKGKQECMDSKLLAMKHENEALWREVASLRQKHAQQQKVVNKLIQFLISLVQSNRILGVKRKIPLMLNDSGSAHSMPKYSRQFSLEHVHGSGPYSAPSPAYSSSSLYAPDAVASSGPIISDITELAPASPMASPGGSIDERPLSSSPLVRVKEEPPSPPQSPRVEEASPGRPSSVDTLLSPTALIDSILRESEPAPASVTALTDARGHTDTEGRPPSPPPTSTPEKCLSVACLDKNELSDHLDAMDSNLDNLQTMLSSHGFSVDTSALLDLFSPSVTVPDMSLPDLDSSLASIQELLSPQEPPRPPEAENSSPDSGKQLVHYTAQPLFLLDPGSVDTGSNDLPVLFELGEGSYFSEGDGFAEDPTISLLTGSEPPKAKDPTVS
ETV6, sequence (P41212 whole entry): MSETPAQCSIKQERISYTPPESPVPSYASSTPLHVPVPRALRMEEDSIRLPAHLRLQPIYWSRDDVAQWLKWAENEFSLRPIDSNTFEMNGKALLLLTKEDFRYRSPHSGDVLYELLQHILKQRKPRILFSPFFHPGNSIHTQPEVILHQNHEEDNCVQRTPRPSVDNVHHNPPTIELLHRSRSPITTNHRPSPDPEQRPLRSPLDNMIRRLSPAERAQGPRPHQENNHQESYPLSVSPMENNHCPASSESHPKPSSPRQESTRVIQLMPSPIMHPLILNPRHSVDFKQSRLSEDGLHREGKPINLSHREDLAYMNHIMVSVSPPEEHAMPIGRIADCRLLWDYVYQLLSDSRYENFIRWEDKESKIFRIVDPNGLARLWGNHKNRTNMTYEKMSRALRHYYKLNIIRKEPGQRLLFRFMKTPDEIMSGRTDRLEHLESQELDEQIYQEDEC

For TTACTC, the binding signal [1] was 1.21 fold enrichment (6-mer frequency, TF over GST control), the binding signal [2] was 1.24 fold enrichment (6-mer frequency, TF over GST control) and the binding signal [3] was 1.49 fold enrichment (6-mer frequency, TF over GST control). The binding signal [4] was 1.24 fold enrichment (6-mer frequency, TF over GST control), the binding signal [5] was 1.29 fold enrichment (6-mer frequency, TF over GST control) and the binding signal [6] was 1.34 fold enrichment (6-mer frequency, TF over GST control). For the same sequence, the binding signal [7] was 1.37 fold enrichment (6-mer frequency, TF over GST control), the binding signal [8] was 1.43 fold enrichment (6-mer frequency, TF over GST control) and the binding signal [9] was 1.91 fold enrichment (6-mer frequency, TF over GST control). For the same sequence, the binding signal [10] was 1.32 fold enrichment (6-mer frequency, TF over GST control), the binding signal [11] was 1.27 fold enrichment (6-mer frequency, TF over GST control) and the binding signal [12] was 1.15 fold enrichment (6-mer frequency, TF over GST control). The binding signal [13] was 1.37 fold enrichment (6-mer frequency, TF over GST control), the binding signal [14] was 1.28 fold enrichment (6-mer frequency, TF over GST control) and the binding signal [15] was 1.29 fold enrichment (6-mer frequency, TF over GST control). The binding signal [16] was 1.21 fold enrichment (6-mer frequency, TF over GST control), the binding signal [17] was 1.29 fold enrichment (6-mer frequency, TF over GST control) and the binding signal [18] was 1.27 fold enrichment (6-mer frequency, TF over GST control).
